# In the library only some 19% were active in any assay of this set; here they are far more common.
# HT1080 IDH1KD tx: kills HT-1080 cells with IDH1 knockdown; HT-1080 IDH1 knockdown viability, ATP luminescence, 48 h; Potency, µM (highest dose often 46.1 µM), for the others: at the top dose activity, negative = toxicity, usual class: cytotoxic; 2% of 360,000 active; AID 686971;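 further: potency means the concentration at half of the fitted maximal effect; 0% = DMSO wells and -100% = cell-free medium wells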
#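 Cytotoxicity counter-line: IDH1KD HT-1080, 48 h, CellTiter-Glo. Curves classed by r2, magnitude and activity.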
# DT40 TDP1 no CPT: qHTS for Inhibitors of human tyrosyl-DNA phosphodiesterase 1 (TDP1): qHTS in cells in absence of CPT; DT40 Tdp1-/- hTDP1 cells, no CPT, ATP luminescence, 48 h; Potency, µM (highest dose often 46.2 µM), without a hit: at the top dose activity change, negative = growth inhibition, usual class: inhibitors; 15% of 420,000 active; AID 686978, 2013; further: potency means the concentration at half of the fitted maximal effect; nearly all actives have a fitted effect of over 55% in size
#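 Stably hTDP1-transfected Tdp1-null chicken DT40 cells were treated with library compounds minus camptothecin and grown for at least 48 hr at 37 °C, after which cellular ATP was quantified by luminescence.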
# IL1B secr inh: inhibitors of inflammasome signaling (IL-1 beta secretion). THP-1 LPS/ATP IL-1B secretion, AlphaLISA, 16 h; stronger effect = lower value. activity change, % at 57.5 µM. 4.7% of 360,000 active. AID 743279; in the data active means activity change below about -50%; inconclusive means mostly about -30% to -49%
#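 Secreted IL-1B measured by AlphaLISA bead assay after 16 h compound exposure of THP-1 cells; compounds (final up to 57.5 uM) added 1 h before LPS (250 ng/mL) and ATP (1.25 mM) stimulation; lower signal means less secretion.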
# DT40 TDP1 CPT: growth inhibition of DT40 Tdp1-/-;hTDP1 cells with camptothecin (screen for TDP1 inhibitors). chicken DT40 Tdp1-/-;hTDP1 cells + 20 nM CPT, ATP luminescence, 48 h. Potency, µM (doses to about 46.2 µM), for the others: top-dose activity change, negative = growth inhibition, hits mostly inhibitors. 12% of 420,000 active; further: potency means the concentration at half of the fitted maximal effect; nearly all actives have a fitted effect of over 55% in size
#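 Chicken DT40 Tdp1-/- cells stably complemented with human TDP1 were seeded at 400 cells/well in medium containing 20 nM camptothecin, exposed to pin-transferred compounds, and grown at 37 °C for at least 48 hr. Viability was read as ATP luminescence.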
# HT1080-NT tox: kills 2HG-producing HT-1080-NT fibrosarcoma cells; HT-1080-NT fibrosarcoma viability, CellTiter-Glo ATP luminescence, 48 h; Potency, µM (highest dose often 46.1 µM), for inactives: at the highest dose activity, negative = less viability, usual class: cytotoxic; 1.6% of 360,000 active;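 further: NT is the 2HG producing partner of a matched IDH1 knockdown line; potency means the concentration at half of the fitted maximal effect; 0% = DMSO-treated cells and -100% = media-only wells without cells; nearly all actives have a fitted effect of over 55% in size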
#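 Toxicity toward the 2HG-producing NT line was scored as %Activity, normalised to DMSO and no-cell wells, from CellTiter-Glo luminescence after 48 hours' treatment.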
# The depositor's hits bear a star; ? = inconclusive; / = no result shown. Unless noted, the call rests on the fitted dose curve; in most records, active means well fitted curve in the direction sought with a large enough effect; inconclusive means small, poorly fitted or top-dose-only effect, or another doubt; inactive means no such curve, though single readings can be large; an effect the other way counts as inactive or inconclusive. Unless noted, on the % scale 0 is the no-effect control and ±100 the full control effect.
SMILES,HT1080 IDH1KD tx,DT40 TDP1 no CPT,IL1B secr inh,DT40 TDP1 CPT,HT1080-NT tox
O=C(c1ccccc1)c1ccc(OCCOCCN2CCN(Cc3ccccc3)CC2)cc1,?,21µM*,?,23µM*,18µM*
O=C(CCN1CCc2ccccc2C1)Nc1ccccc1F,2%,-15%,10,-3%,3%
CCCCn1c(N)c(N(CCOC)C(=O)CCCn2c(=O)oc3ccccc32)c(=O)[nH]c1=O,5%,4%,28,-22%,13%
CCC(CC)C(=O)Nc1c(C(=O)N2CCN(c3ccccc3)CC2)oc2ccccc12,-24%,8.2µM*,-13,21µM*,?
CC(C)(C)CC(C)(C)NCC(O)COc1ccc2c(c1)CCC2 (stereo not drawn),?,23µM*,-75*,?,21µM*
CCN1CCCC1CNC(=O)c1cnn(-c2nccc(-c3cc4ccccc4o3)n2)c1C1CC1 (stereo not drawn),/,4.1µM*,/,?,/
O=C1c2ccccc2-c2nnc(-c3ccccc3)cc21,-8%,5.2µM*,31,3.7µM*,-1%
C=CCn1c(SCC(=O)c2[nH]c(C)c(C(=O)OCC)c2C)nc2scc(-c3ccc(OC)c(OC)c3)c2c1=O,21%,13µM*,-8,15µM*,5%
COC(=O)c1ccc(CNC(=O)/C=C/[C@H]2O[C@@H](n3cc(C)c(=O)[nH]c3=O)C[C@@H]2O)cc1,13%,-1%,10,-7%,13%
CCN(CC)c1cc(C)c2cc(NC(=O)c3ccc(Br)o3)ccc2n1,-22%,?,-66*,?,-15%
CCCCN1C(=S)NC[C@@H]1Cc1ccccc1,8%,?,4,?,1%
CCOc1ccc(C2=Nn3c(nnc3-c3ccccc3)SC2)cc1Cl,-5%,-19%,33,-4%,-10%
Cc1ccc(-c2csc(N3CCC[C@@H]3C(=O)NCCn3c(-c4ccncc4)nc4ccccc43)n2)cc1,-23%,13µM*,?,?,-29%
COc1ccc(C(=O)NCCN2CCC(n3c(=O)[nH]c4ccccc43)CC2)cc1F,0%,-28%,/,-25%,-8%
C/C(Cn1nnc([N+](=O)[O-])n1)=N\NC(=O)c1ccc(O)cc1,-9%,13µM*,41,15µM*,?
CCCCOCCCN1CC(=O)N2[C@@H](Cc3c([nH]c4ccccc34)C2(C)C)C1=O,3%,18µM*,-17,?,-8%
Cc1ccc(NC(=S)N/N=C2\CCCCC2C)cc1 (stereo not drawn),?,9.2µM*,4,5.2µM*,?
Clc1ccc2nc(Nc3ccccc3Cl)nc(-c3ccccc3)c2c1,/,-19%,/,-23%,/
C/C=C(\C)C(=O)NCCN1C2=NC[C@H](Cc3ccc(O)cc3)N2C[C@H]1Cc1ccc(O)cc1,7%,-20%,25,4%,10%
COc1ccc(OCC(O)CNC2CCCC2)cc1 (stereo not drawn),-2%,?,-17,-11%,-1%
O=c1c2ccccc2sc2ccc(C#CC3(O)CCCCC3)cc12,-21%,?,?,?,-23%
CCOc1ccc(N(C)S(=O)(=O)c2ccc3[nH]cc(C(=O)NCCCOC)c(=O)c3c2)cc1,0%,21µM*,10,23µM*,2%
CCNc1nnc(-c2ccccc2OC)s1,18%,3%,0,-18%,2%
COc1cc(OC)c(OC)cc1/C=N/NC(=S)NCCN1CCOCC1,11%,16µM*,1,18µM*,-3%
CNC(=O)CN(CCN(CCN(CC(=O)[O-])CC(=O)NC)CC(=O)[O-])CC(=O)[O-].O.[Gd+3],/,2%,/,-1%,/
SMILES,HT1080 IDH1KD tx,DT40 TDP1 no CPT,IL1B secr inh,DT40 TDP1 CPT,HT1080-NT tox
COc1ccc(CSc2ncnc3sccc23)cc1F,-2%,-17%,-5,-18%,-10%
CSc1nnc2n(C)c3c(c(=O)n12)C1(CCCC1)Cc1ccccc1-3,-9%,26µM*,1,?,-11%
COc1ccc(C(C)(C)C)cc1S(=O)(=O)N1CCC(C(N)=O)CC1,8%,-2%,1,-7%,5%
N#CC(OC(=O)c1ccccc1)c1ccccc1 (stereo not drawn),0%,-7%,4,-5%,2%
COc1cc(/C=N/n2c(C)n[nH]c2=S)ccc1OCc1ccc(F)cc1,2%,18µM*,7,?,-2%
Cc1ccc(N(CC(=O)NCc2ccco2)C(=O)CNS(=O)(=O)c2ccccc2)c(C)c1,-2%,6%,21,1%,-2%
CC(=O)NN1C(=O)/C(=C\c2ccc(Cl)cc2)SC1=S,?,?,18,?,-29%
CN(CCC#N)c1ccc(/C=C/c2ccnc3ccccc23)cc1,/,2µM*,/,0.79µM*,/
CSCCC(NS(=O)(=O)c1ccc2c(c1)oc(=O)n2C)C(=O)Nc1ccc(Cl)cc1 (stereo not drawn),/,?,/,0%,/
CSc1cccc(NC(=O)Cn2c(=O)n(Cc3ccccc3)c(=O)c3sc4ccccc4c32)c1,/,?,/,-24%,/
O=c1oc2ccccc2cc1-c1nc(-c2cccs2)no1,/,-24%,/,-27%,/
COc1ccc(CC(=O)Nc2ccc(-c3nnc(-c4ccccc4)o3)cc2)cc1OC,12%,0%,15,-10%,16%
Cc1ccc(-c2nnc(SCC(=O)NC3CCCC3)nc2-c2ccc(C)cc2)cc1,/,13µM*,/,18µM*,/
Cc1ccccc1-c1nn2c(=O)cc(CN3CCN(C(=O)c4ccc(C(C)(C)C)cc4)CC3)nc2s1,/,7.3µM*,/,8.2µM*,/
CC(=O)N1CCCc2cc(S(=O)(=O)N3CCC(C(=O)NCc4cccc(C)c4)CC3)ccc21,/,?,/,-57%,/
O=C(Nc1ccccc1C(F)(F)F)C1CCN(C(=O)c2cccs2)CC1,-2%,7%,4,15%,9%
CC(C)C(=O)NC(=S)Nc1ccc(S(=O)(=O)N2CCN(C)CC2)cc1,-1%,-19%,0,-10%,-2%
Cc1ccc(-c2nnc(Nc3ccc(O)cc3)c3ccccc23)cc1S(=O)(=O)N1CCN(C)CC1,/,18µM*,/,?,/
CC(=O)Nc1ccc2nc(SCC(=O)NCCOc3ccccc3)sc2c1,-1%,15µM*,10,15µM*,2%
O=[N+]([O-])c1cc(NCCO)c(N2CCCCCC2)c2nonc12,-10%,11%,10,-4%,-2%

# Source: PubChem (National Center for Advancing Translational Sciences (NCATS))
